# Source: PubChem BioAssay (NMMLSC)
# The list is not random: actives were taken first. Their share in the collection is about 1.4%.
# QS inhibitor: inhibitors of bacterial quorum sensing in S. aureus; S. aureus RN6390 RNAIII-GFP reporter, AIP-induced, flow cytometry 3 h; inhibition, % at 2 µM; actives 0.3% (n = 24,000); AID 527;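 active = share of bacteria positive for the green fluorescent reporter and its mean brightness both inhibited by 50% or more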;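 also: 0% = AIP-stimulated control and 100% = unstimulated bacteria without AIP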
# FPRL1 ligand: ligands of human FPRL1, also counter-screen for FPR ligands; actives 0.3% (n = 24,000); FPRL1-expressing cells, fluorescent ligand binding inhibition, flow cytometry; P25090; inhibition, % (test concentration not listed);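 also: 0% = buffer alone and 100% = receptor blocker peptide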
# 26S disassembly: blocks ATP-dependent breakdown of the yeast 26S proteasome; anti-FLAG beads, GFP-proteasome disassembly, flow cytometry; inhibition of disassembly, % (concentration not given with the values); actives 0.2% (n = 24,000);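 active = inhibition of disassembly above about 33%, limit read from the data; inconclusive = likely self-fluorescent, control bead median signal at least 40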;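 also: plate controls were ATP control with full disassembly for no effect and ATP-gamma-S intact proteasomes for full effect; higher percent means more bead fluorescence retained so stronger block of disassembly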
# FPR binder: ligands of human FPR, also counter-screen for FPRL1 ligands; actives 0.74% (n = 24,000); inhibition, % (concentration not given with the values); FPR-expressing cells, fluorescent ligand binding, flow cytometry; P21462; AID 440;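 also: 0% = buffer wells and 100% = receptor blocker peptide wells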
# Target sequence (P21462 whole entry, looked up): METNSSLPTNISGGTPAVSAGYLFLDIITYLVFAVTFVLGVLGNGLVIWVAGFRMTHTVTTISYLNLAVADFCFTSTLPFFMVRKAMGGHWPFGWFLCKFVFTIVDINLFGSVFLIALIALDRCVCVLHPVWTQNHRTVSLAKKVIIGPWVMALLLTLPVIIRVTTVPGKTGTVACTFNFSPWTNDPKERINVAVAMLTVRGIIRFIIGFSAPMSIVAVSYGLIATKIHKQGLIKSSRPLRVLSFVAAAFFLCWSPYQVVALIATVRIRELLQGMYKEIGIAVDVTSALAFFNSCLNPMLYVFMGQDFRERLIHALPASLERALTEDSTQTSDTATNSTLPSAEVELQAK
# The depositor's hits bear a star; ? = inconclusive; / = no result given. Rule as the data show it, unless noted: active = inhibition above about 30%; inconclusive = no clear call, values can overlap the other calls; inactive = below that.
SMILES,QS inhibitor,FPRL1 ligand,26S disassembly,FPR binder
Cc1ccc(NC(=O)C2C(=O)N(CCO)C3(C)CC2c2ccccc2O3)cc1 (stereo not drawn),5.2,40.2*,1.9,30.9*
COC(=O)c1ccc2c(c1)N(Cc1nc(-c3ccc(Cl)cc3)oc1C)C(=O)C1CCCN21 (stereo not drawn),3.3,-5.0,137.8*,0.5
O=C(NC1CCCCCC1)C1c2ccccc2C(=O)N1Cc1cccnc1 (stereo not drawn),-0.1,3.2,2.3,3.9
O=C(NCc1cccnc1)C1c2ccccc2C(=O)N1C1CCCCCC1 (stereo not drawn),-8.6,25.4,0.9,62.5*
COc1ccc(NC(=O)C2C(=O)N(CCO)C3(C)CC2c2ccccc2O3)cc1 (stereo not drawn),-4.9,15.7,-0.2,18.5
Cc1ccc(N(CC(=O)N2CCN(C3CCCCC3)CC2)S(=O)(=O)c2cccnc2)cc1,-1.5,-9.2,0.9,-5.8
COc1ccccc1-n1c(SC)nc(O)cc1=O,2.2,-10.4,-1.1,40.7*
CN1C2C=C3C(C#N)=C(N)C(C#N)(C#N)[C@@H](c4ccc(Cl)cc4)[C@@H]3C1CC2 (stereo partly drawn),-4.4,0.7,-1.4,-2.8
COc1cccc(OC)c1/C(O)=C(\C#N)c1nc2ccccc2[nH]1,-6.4,12.3,0.8,32.5*
Cc1ccc(C2C3CSCC=C3C(C#N)=C(N)C2(C#N)C#N)cc1 (stereo not drawn),-1.6,-25.1,40.3*,-4.3
O=C1C(=O)N(CCCN2CCOCC2)C(c2ccccn2)/C1=C(\O)c1ccc2c(c1)OCCO2 (stereo not drawn),/,-1.5,/,-12.7
Cc1[nH]n2c(=O)cc(C(C)C)nc2c1-c1ccccc1,/,-0.8,/,-4.4
COc1ccc(-n2ccnc2SCC(=O)Nc2ccc(OC)cc2OC)cc1,-7.3,-2.2,0.1,-2.1
CCCCc1nc2ccccc2n2cc3c(=O)n(C)c(=O)n(C)c3c12,5.2,-3.6,0.3,-1.8
CCOC(=O)c1ccc(NC(=O)Nc2ccc3c4c(cccc24)C(=O)N3CC)cc1,-0.5,48.0*,1.1,-17.9
O=C(NC1CCCC1)c1sc(=S)n2c1[nH]c(=O)c1ccccc12,0.5,-0.5,-0.7,94.8*
COc1ccc(CCNc2oc(COc3ccccc3F)nc2C#N)cc1,4.5,-4.9,48.5*,4.9
CC1CCCCN1S(=O)(=O)c1ccc(C(=O)Nc2nnc(-c3ccccc3Cl)o2)cc1 (stereo not drawn),1.1,1.1,-1.1,4.0
c1cncc(-c2nc3c4ccccc4nc(N4CCC(N5CCCCC5)CC4)n3n2)c1,-0.3,-2.4,8.4,-1.2
COc1ccc(-c2cc(C(F)(F)F)nc(N3CCN(c4ccccc4)CC3)n2)cc1OC,-0.5,16.5,1.1,68.4*
COC(=O)c1ccc2c(c1)N(Cc1nc(-c3cccc(Cl)c3)oc1C)C(=O)C1CCCN21 (stereo not drawn),-1.2,-6.7,81.4*,-0.4
CCCCN(CCCNC(=O)C1CCN(S(=O)(=O)CC)CC1)c1ccccc1,3.9,0.8,0.9,-5.6
COc1ccc(N(CC(=O)Nc2nc3ccc(C)cc3s2)S(=O)(=O)c2c(C)nn(C)c2C)cc1,66.5*,-9.8,0.6,-4.8
CCCCCNC(=O)c1ccc2c(=O)[nH]c3c(C(=O)NCC4CCCO4)sc(=S)n3c2c1 (stereo not drawn),1.8,4.6,-1.1,39.7*
COc1ccc(CCNC(=O)C2CCN(Cc3nc(-c4ccc(Cl)cc4)oc3C)CC2)cc1OC,-3.3,-1.2,3.0,-3.4
SMILES,QS inhibitor,FPRL1 ligand,26S disassembly,FPR binder
CCOc1cc2[nH]c(=O)n(CCCCC(=O)NC3CCCCC3)c(=O)c2cc1OCC,0.6,9.4,-2.3,1.6
COc1ccc(N(CC(=O)N2CC=C(c3ccccc3)CC2)S(=O)(=O)c2c(C)noc2C)cc1,17.3,-8.9,-1.4,0.0
Cc1[nH]n2c(=O)c3c(nc2c1-c1ccc(Cl)cc1)CCC3,/,-0.4,/,50.6*
C=CCn1c(SCCCC)nc(O)cc1=O,2.1,-6.2,0.9,56.0*
Cc1c(O)c(CN2CCCC(C)C2)cc2c3c(c(=O)oc12)CCC3 (stereo not drawn),0.5,-0.2,-2.0,1.6
COc1ccccc1-c1cc(C(=O)N2CCN(c3ccccc3OC)CC2)no1,-4.2,0.3,3.2,1.3
Cc1ccc(-c2cc3nc4c(c(=O)n3[nH]2)CCCC4)cc1,-0.2,3.9,-2.5,2.1
c1cc(-c2nc3cc(Oc4ccc5oc(-c6ccncc6)nc5c4)ccc3o2)ccn1,2.3,-6.8,0.9,0.6
COc1ccc2c(c1OC)C(=O)OC2Nn1cncn1 (stereo not drawn),-0.5,4.0,0.0,3.6
O=C(Cn1ncc2c(=O)oc3ccccc3c21)Nc1nc2ccccc2s1,0.0,-4.7,-1.0,-1.5
C=CCN1C(=O)C2(/C(=C(\O)c3ccc4c(c3)OCCO4)C(=O)C(=O)N2CCCOC)c2ccccc21 (stereo not drawn),-1.9,1.9,-0.8,31.6*
CC(C)Cc1cc(C(=O)Nc2sc3c(c2C#N)CCCC3)no1,55.2*,-8.1,1.3,7.1
CC(C)(NCc1ccccc1Cl)C(=O)O,0.1,1.7,0.2,1.6
O=C(Nc1nnc(-c2ccccc2Cl)o1)c1ccc(S(=O)(=O)N2CCCCCC2)cc1,-7.3,-4.8,0.7,31.4*
Cc1nn(C(C)(C)C)c(OC(=O)C2CCCC2)c1S(=O)(=O)c1ccccc1,89.2*,-9.4,1.0,2.1
CC(C)(C)/C(O)=C(/C#N)c1nc2ccccc2[nH]1,-4.4,-8.6,6.7,2.6
CC(C)(C)Nc1nc(NC(C)(C)C)nc(-n2ccnc2)n1,2.4,0.9,0.0,-0.4
COc1ccc(-c2cc(C(F)(F)F)nc(N3CCCCC3)n2)cc1OC,2.4,33.2*,0.8,9.6
COc1cc(C)nc(SCC(N)=O)n1,6.8,8.0,-0.8,-2.4
CS(=O)(=O)N(CC(=O)Nc1cccc(F)c1)Cc1ccccc1,-1.9,2.9,1.3,0.6
COc1cc(C2/C(=C(\O)c3ccc4c(c3)CC(C)O4)C(=O)C(=O)N2CCCn2ccnc2)ccc1O (stereo not drawn),/,32.8*,/,43.8*
CCCc1cc(=O)n2[nH]c(C)c(-c3ccccc3)c2n1,/,28.8,/,34.7*
COc1ccc(-c2cc(C(F)(F)F)nc(N3CCN(C)CC3)n2)cc1OC,/,0.0,/,-10.6
O=C(NCCN1CCOCC1)NC1(C(F)(F)F)Oc2ccc(Cl)cc2O1 (stereo not drawn),-0.4,-6.6,-3.0,66.5*
CCOC(=O)Cc1csc(NC(=O)C2CCCN(S(=O)(=O)c3cnc[nH]3)C2)n1 (stereo not drawn),-6.3,-0.6,0.8,2.6
CCSc1nc(O)c(C2OC(=O)c3c2ccc(OC)c3OC)c(=O)n1-c1ccccc1 (stereo not drawn),-1.9,-0.5,-0.5,34.3*
COc1ccccc1CNC(=O)c1cc2c(=O)n(C)c3ccccc3c2n1C,-0.4,3.3,0.1,4.8
Cc1[nH]n2c(=O)c(C#N)c(-c3ccccc3)nc2c1-c1ccccc1,/,-7.5,/,89.8*
